Lassa entry inh: inhibitors of Lassa virus binding or cell entry. Lassa virus pseudotype entry inhibition, cell reporter. Potency, µM (highest dose often 37.9 µM), actives largely listed as inhibitors. 1.2% of 300,000 active. AID 540256; calls by dose curve; tested in HEK293 cells; also: nearly all actives have a fitted effect of over 50% in size
FMDV antiviral: antivirals against foot and mouth disease virus. AID 1159524. 1.2% of 410,000 active. Potency, µM (series often up to 57.9 µM), hits mostly inhibitors. FMDV antiviral cell-based qHTS; calls by dose curve; tested in HEK293T cells; also: read-out not given here; nearly all actives have a fitted effect of over 45% in size
HCV inhibitor: blocks hepatitis C virus. 3.4% of 340,000 active. Huh7.5.1 HCVcc-Cre infection, luciferase reporter, 44 h. AID 651820. Potency, µM (top dose mostly 41.8 µM), most hits filed as inhibitors
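Luciferase read-out (15 sec integration) after a 15 min room-temperature substrate step quantifies HCVcc-Cre infection. Cells, 1,000 per well, had compound added 4 h post-plating, then virus at ~0.5 moi, and were cultured 44 h.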
Giardia FBPA inh: Giardia lamblia aldolase inhibition; A8B2U2; purified Giardia FBPA; Potency, µM (top dose mostly 59.6 µM), usual class: inhibitors; 0.71% of 290,000 active; AID 2451; also: nearly all actives have a fitted effect of over 55% in size
Target sequence (A8B2U2 whole entry, looked up): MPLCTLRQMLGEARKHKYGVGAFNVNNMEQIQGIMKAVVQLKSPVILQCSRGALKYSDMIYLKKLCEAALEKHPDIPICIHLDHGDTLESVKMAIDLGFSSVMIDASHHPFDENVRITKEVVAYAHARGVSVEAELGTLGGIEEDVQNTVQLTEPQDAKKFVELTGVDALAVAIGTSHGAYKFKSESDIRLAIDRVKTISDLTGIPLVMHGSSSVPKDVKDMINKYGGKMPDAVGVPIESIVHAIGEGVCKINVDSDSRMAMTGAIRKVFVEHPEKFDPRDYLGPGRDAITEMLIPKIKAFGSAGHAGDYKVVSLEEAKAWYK
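Giardia FBPA (40 nM reagent) was preincubated 10 min at RT with compound (up to 57.5 uM final), then substrate plus GAPDH/TPI/NAD/arsenate coupling system with diaphorase/resazurin was added; resorufin fluorescence (525/598 nm) was read after 20 min.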
HCMV antiviral: human cytomegalovirus inhibition | HFF cells, HCMV-luciferase reporter, 72 h; active compounds read low | activity change, negative = inhibition, % at 57.5 µM | 4.5% of 410,000 active | AID 1259415; in the data active = activity change below about -60%; inconclusive = no clear call, values can overlap the other calls; inactive = above about -39%
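Cell-based, HFFs, 1000 cells/well, 16 h 37C; cpds in DMSO + HCMV-luc, MOI 1 PFU/cell; 72 h 37C; OneGlo luminescence after 5 min RT; norm. to buffer vs Salinomycin 10uM.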
MARV entry inh: inhibitors of Marburg virus binding or cell entry; 1.8% of 300,000 active; AID 540276; Potency, µM (doses to about 37.8 µM), most hits filed as inhibitors; Marburg virus pseudotyped entry inhibition, cell reporter; calls by dose curve; tested in HEK293 cells
Each line names hits and unclear results; the compound was inactive in the other large screens. This is a sample that favours compounds with a hit; in the whole collection about 8.3% have one here. Unless noted, calls follow the shape of the dose curve; as a rule, active = well fitted curve in the direction sought with a large enough effect; inconclusive = small, poorly fitted or top-dose-only effect, or another doubt; inactive = no such curve, though single readings can be large; an effect the other way counts as inactive or inconclusive.

Cn1ncc(C(=O)N2CCN(c3ccccc3F)CC2)c1C1CCN(C(=O)OC(C)(C)C)CC1	Lassa entry inh inconclusive, HCMV antiviral inconclusive (no result: HCV inhibitor, Giardia FBPA inh, MARV entry inh)
CC(C)(C)C1CCc2c(sc(NC(=O)CCC(=O)O)c2C(=O)Nc2ccccc2C(F)(F)F)C1 (centres undefined)	MARV entry inh inconclusive (no result: HCV inhibitor, Giardia FBPA inh)
COC(=O)C1=C(C(=O)OC)[C@@H]2N(C)c3ccccc3[C@@]23C[C@@H](C(=O)OC)N(S(=O)(=O)c2ccc(C#N)cc2)C3=N1	none (no result: Lassa entry inh, FMDV antiviral, HCV inhibitor, HCMV antiviral, MARV entry inh)
O=C1CN(C(=O)N[C@@H](Cc2ccccc2)C(=O)N[C@H](Cc2ccccc2)C(=O)O)c2ccccc2N1	HCV inhibitor 0.56µM (no result: Lassa entry inh, MARV entry inh)
CCNC(=S)NC1CC2CCCC(C1)N2Cc1ccc(C)cc1 (centres undefined)	Giardia FBPA inh inconclusive (no result: Lassa entry inh, MARV entry inh)
COc1ccc(OC)c(CNC(=O)NCc2noc3ccc(C)cc23)c1	none (no result: HCV inhibitor, Giardia FBPA inh, MARV entry inh)
COC(=O)c1ccccc1NC(=O)CN1CCN(C23CC4CC(CC(C4)C2)C3)CC1	Lassa entry inh inconclusive, MARV entry inh 5.8µM
C=CCNC(=S)/N=c1/ccccn1CCC	HCMV antiviral -107 (no result: Lassa entry inh)
COc1ccc2sc(-c3ccc(N(C)C)cc3)c(C#CC(C)(C)O)c2c1	HCV inhibitor 3.2µM (no result: Lassa entry inh, Giardia FBPA inh, MARV entry inh)
COc1ccc(CCNc2cc(N3CCN(C(=O)c4ccccc4F)CC3)ccc2[N+](=O)[O-])cc1OC	Lassa entry inh inconclusive, FMDV antiviral 3.5µM, HCV inhibitor inconclusive, HCMV antiviral -97, MARV entry inh inconclusive
Cc1ccc(/C=[N+](\[O-])c2ccccc2C)o1	HCMV antiviral -98 (no result: Lassa entry inh, MARV entry inh)
COCC(=O)Nc1cc(C(=O)N2CCCC(C(C)=O)C2)cc2nc(-c3ccccc3)n(C)c12 (centres undefined)	none (no result: Lassa entry inh, HCV inhibitor, Giardia FBPA inh, HCMV antiviral, MARV entry inh)
O=C(Nc1ccc(C(F)(F)F)cc1)N[C@H]1CC[C@@]23CCCN2C(=O)CCC[C@H]3C1Cc1ccccc1 (some centres undefined)	none (no result: Lassa entry inh, FMDV antiviral, HCV inhibitor, Giardia FBPA inh, MARV entry inh)
COc1ccc(NC(=O)N2CCCC(c3nc(-c4ccc(OC)cc4)no3)C2)cc1 (centres undefined)	Lassa entry inh inconclusive, HCV inhibitor 22µM, HCMV antiviral inconclusive, MARV entry inh inconclusive
COc1ccc(NC(=O)CSc2nccn2-c2ccccc2)cc1	none
O=C(/C=C/c1ccc(Cl)cc1Cl)c1nc2ccccc2[nH]1	none
O=C(CN1C(=O)CC(c2ccco2)Sc2ccccc21)Nc1ccc2c(c1)OCCO2 (centres undefined)	HCV inhibitor 11µM (no result: FMDV antiviral)
COc1cc(-n2nnnc2SCC(=O)N2CCN(c3ccc(F)cc3)CC2)c(OC)cc1Cl	Lassa entry inh inconclusive, FMDV antiviral inconclusive, HCV inhibitor 11µM, MARV entry inh inconclusive
Cc1ccc(C(=O)c2oc3ccccc3c2NC(=O)C(C)Oc2ccccc2Cl)cc1 (centres undefined)	none (no result: HCV inhibitor, Giardia FBPA inh)
COCCn1c(C)cc(C(=O)COC(=O)c2n[nH]c3ccccc23)c1C	Lassa entry inh inconclusive, FMDV antiviral 11.2µM, HCV inhibitor inconclusive, MARV entry inh inconclusive
NC(Cc1ccc(C(F)(F)F)cc1)c1csc(NC(=O)NCCc2ccccc2)n1 (centres undefined)	FMDV antiviral inconclusive, HCMV antiviral -101 (no result: Lassa entry inh, HCV inhibitor, Giardia FBPA inh, MARV entry inh)
CCOc1ccc(C(=O)Nc2ccc3nc(SCC(=O)N(C)c4ccccc4)sc3c2)cc1	FMDV antiviral inconclusive, HCMV antiviral inconclusive, MARV entry inh inconclusive (no result: HCV inhibitor, Giardia FBPA inh)
COc1ccc(-c2nsc(NC(=O)C(C)Oc3ccc(Cl)c(C)c3)n2)cc1 (centres undefined)	FMDV antiviral inconclusive, HCMV antiviral -64.7 (no result: HCV inhibitor, Giardia FBPA inh)
OC(COC(c1ccc(Cl)cc1)c1ccc(Cl)cc1)CN1CCCC1 (centres undefined)	Lassa entry inh inconclusive, HCV inhibitor 5.6µM, MARV entry inh inconclusive
O=C(NCC1CCC2(CCN(Cc3ccc4ncccc4c3)CC2)O1)C1CCCO1 (centres undefined)	none (no result: Lassa entry inh, HCV inhibitor, Giardia FBPA inh, HCMV antiviral, MARV entry inh)
COc1ccc2nc(N=Nc3ccc(O)c4ccccc34)sc2c1	Lassa entry inh inconclusive, HCV inhibitor inconclusive, HCMV antiviral -76, MARV entry inh inconclusive
CCc1ccc(NC(=O)CSC2=C(C#N)C(c3ccc4c(c3)OCO4)CC(=O)N2)cc1 (centres undefined)	HCV inhibitor 11µM, HCMV antiviral -77 (no result: FMDV antiviral, Giardia FBPA inh)

Screening results from PubChem.
